Source: PubChem BioAssay
Only some compounds are listed: those with a hit (about 1.3% of all), similar ones and a draw of the others.
EBV gp42 block: Epstein-Barr virus gp42 inhibitors, primary screen, biochemical, uHTS, fluorescence polarization; 0.42% of 220,000 active; inhibition, % (tested at 21.74 µM); Fluorescence polarization binding assay, mP read-out; AID 1085, 2008; Glycoprotein 42 (Epstein-Barr virus (strain AG876)), Q1HVG2; in the data active = inhibition above about 50%
GLD-1 TGE inh: GLD-1/TGE RNA complex disruptors, primary screen, biochemical, fluorescence polarization. Female germline-specific tumor suppressor gld-1 (Caenorhabditis elegans), Q17339. AID 2280, 2010. 0.44% of 320,000 active. inhibition, % at 5.96 µM. purified GLD-1 + fluorescein TGE RNA;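 active = percent inhibition above a per-plate cutoff, the plate mean of test compounds plus 3 SD, cut at about 30% in these data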
MEX-5 binding: MEX-5 zinc finger RNA-binding disruptors – biochemical, C. elegans, fluorescence polarization, MLPCN library, primary screen; Zinc finger protein mex-5 (Caenorhabditis elegans), Q9XUB2; MEX-5/FITC-TCR2 RNA binding; active compounds read low; activity score (negative = inhibition of binding), % at 10 µM; 0.38% of 300,000 active;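 active = inhibition past about -25% in most replicates, and total fluorescence under double the plate's negative control median, limit read from the data; inconclusive = replicates evenly split on the limit, or fluorescence at least double controls; inactive = too little inhibition in most replicates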
MCL1 BIM primary: inhibitors of MCL1 binding to BIM-BH3, primary screen, biochemical, fluorescence polarization; GST-MCL1 / FITC-Bim-BH3 fluorescence polarization; 0.68% of 320,000 active; inhibition, % at 10.9 µM;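 active = inhibition above the mean inhibition of all tested compounds plus 3 SD, set per campaign, cut at about 40% in these data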;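 note: higher means more loss of mP so more displacement of Bim peptide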
Target sequence (Q07820 whole entry, looked up): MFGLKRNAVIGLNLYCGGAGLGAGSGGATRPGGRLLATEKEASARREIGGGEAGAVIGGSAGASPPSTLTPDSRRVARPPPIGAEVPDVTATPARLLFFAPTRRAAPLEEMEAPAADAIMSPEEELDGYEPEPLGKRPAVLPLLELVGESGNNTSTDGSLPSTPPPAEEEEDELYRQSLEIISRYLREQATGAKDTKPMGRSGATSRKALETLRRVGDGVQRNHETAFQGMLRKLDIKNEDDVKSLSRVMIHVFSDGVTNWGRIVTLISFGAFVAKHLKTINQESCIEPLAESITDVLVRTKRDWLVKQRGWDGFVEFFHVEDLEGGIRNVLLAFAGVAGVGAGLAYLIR
Bcl-xL primary: inhibitors of human Bcl-xL, primary screen, biochemical, fluorescence polarization, HTS | Bcl-2-like protein 1 (Homo sapiens), Q07817 | GST-Bcl-xL / FITC-Bim BH3 peptide fluorescence polarization | inhibition, % at 10.9 µM | 0.7% of 320,000 active;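 active = inhibition above the mean of all tested compounds plus 3 SD, cutoff set per campaign, cut at about 30% in these data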;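 note: inhibitors lower millipolarization by displacing the labeled peptide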
Bcl-xL conf: Bcl-xL inhibitors blocking Bim BH3 binding, confirmation, counter-screen for MCL1 inhibitor project, biochemical, fluorescence polarization; shares compounds with MCL1 BIM primary; GST-Bcl-xL / FITC-Bim BH3 peptide FP binding; inhibition, % at 10.9 µM; 54% of 1,700 active;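 active = inhibition above a cutoff equal to the mean inhibition of all tested compounds plus 3 SD, cut at about 30% in these data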
MCL1 inh confirm: inhibitors of MCL1 binding to BIM-BH3, confirmation, biochemical, fluorescence polarization, triplicate; shares compounds with MCL1 BIM primary; GST-MCL1 / FITC-Bim-BH3 fluorescence polarization; inhibition, % at 10.9 µM; 61% of 1,700 active;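 active = inhibition above the average of all tested compounds plus 3 SD, cut at about 40% in these data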
Of the large screens only hits and unclear results are named; the others gave an inactive call (follow-up assays come after a bar, where shown).

CC(C)[C@H]1C(=O)Nc2ccccc2N1C(=O)N[C@@H](Cc1ccccc1)C(=O)N[C@@H](C(=O)O)c1ccccc1	none (no result: EBV gp42 block)
CCOc1ccc(/C=C/C(=O)Nc2ccc(OC)cc2[N+](=O)[O-])cc1	GLD-1 TGE inh 63, MEX-5 binding inconclusive, MCL1 BIM primary 83, Bcl-xL primary 57 | Bcl-xL conf 60 | MCL1 inh confirm 68
C=CCN1C=C2C(=O)C(C)(OC(=O)c3ccc(OC)cc3)C(=O)C(c3ccco3)=C2C=C1CCCC (stereo unspecified)	GLD-1 TGE inh 54, MCL1 BIM primary 71, Bcl-xL primary 67 | Bcl-xL conf 41 | MCL1 inh confirm 62
CC(=O)N1N=C(c2ccc(Cl)cc2)CC1c1ccco1 (stereo unspecified)	MCL1 BIM primary 40 | Bcl-xL conf inactive | MCL1 inh confirm inactive
CN1CCN(C2=Nc3cc(Cl)ccc3Nc3ccccc32)CC1	none
O=C(COc1ccccc1F)NC12CC3CC(CC(C3)C1)C2	none
Cc1cc(C)c2nc(-c3ccccn3)cc(C(=O)Nc3ccc(S(=O)(=O)Nc4onc(C)c4C)cc3)c2c1	MCL1 BIM primary 41 | Bcl-xL conf 30 | MCL1 inh confirm 79
C/C(=C\c1ccccc1)C1Nc2cccc3cccc(c23)N1	MCL1 BIM primary 41 (no result: EBV gp42 block, MEX-5 binding) | Bcl-xL conf inactive | MCL1 inh confirm inactive
CCNC(=S)N=Nc1c(O)[nH]c2ccc([N+](=O)[O-])cc12	none
O=C1NNC(c2ccccc2)=N/C1=C\c1ccccc1	none
CCCCOC(=O)C(C#N)c1nc2ccccc2nc1N1CCOCC1 (stereo unspecified)	none
Cc1ccc(-c2nn(-c3ccccc3)cc2/C=C2\SC(=S)N(CC(=O)O)C2=O)cc1	MCL1 BIM primary 70 | Bcl-xL conf inactive | MCL1 inh confirm inactive
CON(C)S(=O)(=O)c1cccc(C(=O)N(CC(=O)Nc2ccccc2C(F)(F)F)Cc2ccco2)c1	none (no result: EBV gp42 block, MEX-5 binding, MCL1 BIM primary, Bcl-xL primary)
Cn1nc([N+](=O)[O-])c(C(C#N)c2nc3ccccc3n2C)c(Cl)c1=O (stereo unspecified)	EBV gp42 block 80.3, GLD-1 TGE inh 50.6, MEX-5 binding -28.3, MCL1 BIM primary 91.4, Bcl-xL primary 79.3 | Bcl-xL conf 84.2 | MCL1 inh confirm 90.0
Cc1ccccc1NC(=O)CSc1ccsc1[N+](=O)[O-]	EBV gp42 block 70.4, MCL1 BIM primary 67.1 | Bcl-xL conf 32.0 | MCL1 inh confirm 89.9
CC(C)(CNC(=O)c1ccc(S(=O)(=O)Nc2ccc(Cl)cc2)cc1)N1CCOCC1	none (no result: EBV gp42 block, MEX-5 binding)
Cc1ccc2nc(-c3ccc(-c4cccc(Cl)c4)cc3)c(NCc3ccccc3)n2c1	MCL1 BIM primary 78, Bcl-xL primary 50 (no result: EBV gp42 block) | Bcl-xL conf inactive | MCL1 inh confirm inactive
COc1cc(-c2nnc(SCc3cc(=O)oc4cc(O)c(O)cc34)o2)cc(OC)c1OC	MCL1 BIM primary 61.8 | Bcl-xL conf inactive | MCL1 inh confirm 60.6
COc1ccc(CNC(=O)CSc2nc(SC)ns2)cc1	none (no result: EBV gp42 block)
Cc1nnc(SCC(=O)Nc2ccc(N3CCN(S(C)(=O)=O)CC3)cc2)o1	none (no result: EBV gp42 block)
COc1cc(/C=C2\CCc3c2nc2ccccc2c3C(=O)O)cc(OC)c1OC	MEX-5 binding -26, MCL1 BIM primary 76 | Bcl-xL conf inactive | MCL1 inh confirm 75
CCOc1ccc(C2C=C(c3ccc(C)cc3)Nc3nnnn32)cc1 (stereo unspecified)	GLD-1 TGE inh 33, MCL1 BIM primary 50, Bcl-xL primary 59 | Bcl-xL conf 39 | MCL1 inh confirm 57
Nc1cnccc1C(=O)O	GLD-1 TGE inh 98, MEX-5 binding -30, MCL1 BIM primary 125, Bcl-xL primary 107 | Bcl-xL conf 144 | MCL1 inh confirm 174
O=C(COC(=O)c1cccs1)NCc1ccco1	none (no result: EBV gp42 block)
